Measured values from PubChem BioAssay AID588852 (The Scripps Research Institute Molecular Screening Center, 2011).
Out of some 360,000 compounds screened, about 4,600 (1.3%) were called active. This is one part of a sample in which actives are shown more often than they occur. Unmarked numbers belong to inactive results.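 How the source made its calls: active means percent inhibition above its own plate's cutoff, namely the mean of that plate's compound wells plus 3 SD; inactive means the rest.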

These compounds were tested against Muscarinic acetylcholine receptor M1 (Homo sapiens) (UniProt P11229) (assay: CHRM1 blockers of acetylcholine calcium response – CHO-K1 cells, Fluo-8 calcium fluorescence, 1536-well, primary screen (AID 588852;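 further: peak over basal fluorescence ratio during 140 s after agonist addition; 0% = ACh EC80 plus DMSO and 100% = DMSO alone without agonist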)). Conditions: CHO-K1 hM1, Fluo-8 calcium fluorescence, ACh EC80 antagonist; at 3 µM; active compounds read high.
Chain of Muscarinic acetylcholine receptor M1 (Homo sapiens) (P11229 whole entry, looked up): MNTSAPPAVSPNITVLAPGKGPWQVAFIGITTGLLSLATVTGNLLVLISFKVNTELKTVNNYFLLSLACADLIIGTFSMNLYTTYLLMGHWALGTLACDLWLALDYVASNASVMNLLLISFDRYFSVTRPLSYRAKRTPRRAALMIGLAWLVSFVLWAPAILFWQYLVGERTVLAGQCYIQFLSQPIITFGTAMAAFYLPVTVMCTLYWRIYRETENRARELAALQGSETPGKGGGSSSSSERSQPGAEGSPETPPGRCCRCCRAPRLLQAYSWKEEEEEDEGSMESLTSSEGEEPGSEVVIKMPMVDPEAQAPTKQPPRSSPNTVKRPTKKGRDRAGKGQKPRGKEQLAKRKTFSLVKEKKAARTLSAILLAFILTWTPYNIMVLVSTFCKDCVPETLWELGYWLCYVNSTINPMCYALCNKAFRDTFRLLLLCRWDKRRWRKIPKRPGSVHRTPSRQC

`CSCCC(c1nnnn1Cc1ccccc1)N1CCN(C/C=C/c2ccccc2)CC1` (configuration not stated) was tested. Which inhibition did it give?
The inhibition was -4.53%.

For `CCN(CC)S(=O)(=O)c1ccc(OC(C)C)c(N)c1`, which inhibition is on record?
The inhibition was -11.4%.

How did the inhibition turn out when `O=C(O/N=C(/c1ccccc1)c1ccncc1)c1ccccc1[N+](=O)[O-]` was run?
The inhibition was 0.78%.

With `CCCCCCC(O)(CCN1CCCCC1)c1ccccc1` (configuration not stated) as the compound, how does the inhibition read?
The inhibition was 98.8% (active).

Which inhibition does the source give for `CC(NC(=O)c1ccccc1SCC(=O)N1CCCC1)c1ccccc1` (configuration not stated) here?
The inhibition was -16.6%.

How did the inhibition turn out when `CN(C)CCOC1c2ccccc2-c2ccccc21` was run?
The inhibition was 12.7%.

Which inhibition does the source give for `NCCCNC(=S)NCCCN(Cc1ccc(Cl)cc1)c1ccc(Br)cn1` here?
The inhibition was -0.49%.

Which inhibition does the source give for `OC(c1ccccc1)C(CN1CCOCC1)c1ccccc1` (configuration not stated) here?
Its inhibition is -25.3%.

With `CCOC(=O)[C@H]1[C@H]2COc3ccc(Br)cc3[C@@H]2N2C(=O)CN(C)C(=O)[C@@]12C` as the compound, how does the inhibition read?
The inhibition was -4.45%.

Which inhibition does the source give for `Cc1ccc(Sc2ccc(NC(=O)c3ccc(F)cc3)cc2C#N)cc1` here?
The inhibition was 9.62%.

How did the inhibition turn out when `COc1ccc(NC(=O)C(CC(C)C)NC(=O)C2CCC(C)CC2)cc1` (configuration not stated) was run?
The inhibition was 0.68%.

`O=C(CCCOc1ccc(Cl)cc1Cl)NNC(=O)C1CCC1` was tested. Which inhibition did it give?
Its inhibition is -17.9%.

Which inhibition does the source give for `Cc1cc([N+](=O)[O-])nn1CC(=O)Nc1ccc(Cc2ccncc2)cc1` here?
The inhibition was 28.3% (active).

Which inhibition does the source give for `CN(C)CCOc1ccc(Cl)cc1C(C)(C)C` here?
Its inhibition is 66.2% (active).

For `COc1ccccc1C(=O)NCCC(=O)NCC(c1ccco1)N1CCCCC1` (configuration not stated), which inhibition is on record?
The inhibition was -5.11%.

For `Cc1nn(-c2ccccc2)c2sc(C(=O)N(Cc3ccco3)C(C)C(=O)NC(C)(C)C)cc12` (configuration not stated), which inhibition is on record?
The inhibition was -7.09%.

How did the inhibition turn out when `Cc1cccc(-n2ncc3c(=O)[nH]c(SCC(=O)Nc4cc(C)on4)nc32)c1` was run?
The inhibition was -7.77%.

How did the inhibition turn out when `O=C(c1ccc(-n2cnnn2)cc1)N1CCN(C(c2ccccc2)c2ccccc2)CC1` was run?
Its inhibition is 78.5% (active).

Which inhibition does the source give for `O=C(Nc1c2c(nn1-c1ccccc1)CS(=O)(=O)C2)C1CCCC1` here?
Its inhibition is -10.8%.

`CC(CCc1ccccc1)NC(=O)c1cnc(Cl)c(Cl)c1` (configuration not stated) was tested. Which inhibition did it give?
The inhibition was 2.23%.

Which inhibition does the source give for `Cc1nc(-c2ccc(F)cc2)c(CC(=O)Nc2cccc(S(=O)(=O)N3CCOCC3)c2)s1` here?
Its inhibition is 0.85%.

With `O=C(NCc1ccccc1Cl)C1CCN(S(=O)(=O)N2CCOCC2)CC1` as the compound, how does the inhibition read?
The inhibition was 0.29%.

For `CC(C)C(=O)Nc1nnc(SCC(=O)N2C(C)CCCC2C)s1` (configuration not stated), which inhibition is on record?
Its inhibition is -9.39%.

With `CN1CCN(CCCNC(=O)c2ccc(/C=C3\Oc4ccccc4N(Cc4ccc(Cl)cc4)C3=O)cc2)CC1` as the compound, how does the inhibition read?
Its inhibition is 53.5% (active).

How did the inhibition turn out when `CC(C(=O)c1ccc(-c2ccccc2)cc1)[n+]1cccc(Br)c1` (configuration not stated) was run?
Its inhibition is 35.1% (active).

For `FC(F)(F)c1ccccc1Cc1c(-c2ccccc2)nc2c3ccccc3ccn12`, which inhibition is on record?
The inhibition was -26%.

With `CC(=O)N[C@H]1[C@H]([C@H](O)[C@H](O)CO)OC(C(=O)O)=C[C@@H]1O` as the compound, how does the inhibition read?
Its inhibition is -23.4%.

`NC(c1csc(NC(=O)Nc2cccc(C(F)(F)F)c2)n1)C1CCCCC1` (configuration not stated) was tested. Which inhibition did it give?
Its inhibition is 2.03%.

For `Cc1ccc(-n2ncc3c2CCCC3NC(=O)c2cnccn2)cc1C` (configuration not stated), which inhibition is on record?
The inhibition was -17.9%.

With `CCc1nc2c(OCc3cccc(OC)c3)cccn2c1N(C)C(=O)C(C)C` as the compound, how does the inhibition read?
The inhibition was 5.18%.

How did the inhibition turn out when `CCCCc1nc2ccc(F)cc2cc1C` was run?
The inhibition was -6.44%.

`CCOc1ccc(Nc2nc(Cc3nnc(SCC(=O)NC4CCCC4)n3C)cs2)cc1` was tested. Which inhibition did it give?
Its inhibition is -22.9%.

With `CCOC(=O)Nc1ccc2c(c1)N(C(=O)CCN1CCN(CCO)CC1)c1ccccc1CC2` as the compound, how does the inhibition read?
The inhibition was 16.4%.

For `COc1ccc(C2=Nc3ccccc3NC(=O)C2N(C(=O)c2cc3ccccc3[nH]2)c2ccccc2)cc1` (configuration not stated), which inhibition is on record?
Its inhibition is -26.4%.

For `O=C(Cn1cc(C(F)(F)F)ccc1=O)Nc1ccc2c(c1)OCCO2`, which inhibition is on record?
Its inhibition is -0.29%.

`Cc1ccc(-c2nc3ccc(Br)cn3c2Cc2ccccc2C(F)(F)F)cc1` was tested. Which inhibition did it give?
Its inhibition is -2.72%.

With `Cn1c(CCN2CCN(c3ccccn3)CC2)nc2cc(NS(=O)(=O)c3ccc(F)cc3)ccc21` as the compound, how does the inhibition read?
Its inhibition is 69.9% (active).

With `COc1ccc(Cl)cc1-c1cc(C(=O)Nc2cc(OC)c(OC)c(OC)c2)[nH]n1` as the compound, how does the inhibition read?
Its inhibition is 0.33%.

For `CCOC(=O)Nc1ccc2c(c1)N(C(=O)CCCl)c1ccccc1[S@]2=O`, which inhibition is on record?
Its inhibition is -17.2%.

`Cc1ccc(CN2CC(N3CCC(Cc4ccccc4)CC3)CS2(=O)=O)cc1` (configuration not stated) was tested. Which inhibition did it give?
Its inhibition is -11.4%.

How did the inhibition turn out when `Cc1ccc(C(=O)NCC(=O)NCc2cc(=O)n(C)c(=O)n2C)cc1` was run?
The inhibition was -9.92%.

With `Cc1nn(C)c(Cl)c1CN1CCC(Oc2ccc(C(=O)N3CCCC3)cc2)CC1` as the compound, how does the inhibition read?
The inhibition was 8.44%.

With `CC(=O)Nc1ccc(S(=O)(=O)N2CCC(C(=O)NC3CC3)CC2)cc1` as the compound, how does the inhibition read?
Its inhibition is -7.82%.

With `O=C(CCCCCn1c(=S)[nH]c2cc3c(cc2c1=O)OCO3)N1CCN(c2ccc(F)cc2)CC1` as the compound, how does the inhibition read?
Its inhibition is -8.71%.

How did the inhibition turn out when `COc1ccc(C(=O)Oc2ccc(-c3nnco3)cc2)cc1S(=O)(=O)N1CCOCC1` was run?
Its inhibition is 0.6%.

Which inhibition does the source give for `Nc1ncnc2c1ncn2[C@@H]1O[C@H](C(=O)NCC(F)(F)F)[C@@H](O)[C@H]1O` here?
The inhibition was -26.1%.

`COc1ccc(S(=O)(=O)NC(C)C(=O)NCc2ccncc2)cc1Cl` (configuration not stated) was tested. Which inhibition did it give?
The inhibition was 25.1% (active).

How did the inhibition turn out when `NC(Cc1ccc(F)cc1)c1csc(Nc2nncc3ccccc23)n1` (configuration not stated) was run?
The inhibition was -3.42%.

With `CCOC(=O)c1cccc(NC(=O)CN2C(=O)C3CC=CCC3C2=O)c1` (configuration not stated) as the compound, how does the inhibition read?
Its inhibition is -6.58%.

For `Cc1ccccc1C(OCCN(C)C)C1CCCCC1` (configuration not stated), which inhibition is on record?
Its inhibition is 99.8% (active).

Which inhibition does the source give for `Cc1cc(OCCCN2CCN(Cc3ccccc3)CC2)ccc1[N+](=O)[O-]` here?
Its inhibition is 54.7% (active).

With `Nc1cc(C(F)(F)F)ccc1N1CCOCC1` as the compound, how does the inhibition read?
Its inhibition is 3.72%.

Which inhibition does the source give for `CC1(c2cccc(Br)c2)NC(=O)N(CC(=O)NCCC2=CCCCC2)C1=O` (configuration not stated) here?
The inhibition was -4.07%.

How did the inhibition turn out when `CN(Cc1ccccc1)C(=O)COc1ccccc1` was run?
The inhibition was 1.72%.

How did the inhibition turn out when `O=C(Nc1ccc2ccccc2c1)Nc1ccc2snnc2c1` was run?
The inhibition was 32.8% (active).

With `N#Cc1ccc(OCCN2C(=O)NC3(CCSC3)C2=O)cc1` (configuration not stated) as the compound, how does the inhibition read?
The inhibition was 5.7%.

With `CC(NC(=O)Nc1ccccc1)c1ccccc1` (configuration not stated) as the compound, how does the inhibition read?
Its inhibition is -2.37%.

`CN(C)N(C)C(=O)C(O)(c1ccccc1)c1ccccc1` was tested. Which inhibition did it give?
The inhibition was 17.7%.

For `CC(C)C[C@H](NC(=O)[C@@H]1O[C@H]1C(=O)O)C(=O)NCCCCN=C(N)N`, which inhibition is on record?
Its inhibition is -28.2%.

How did the inhibition turn out when `CCCOc1ccc(F)cc1-c1cc(C(=O)Nc2ccc(F)cc2)[nH]n1` was run?
Its inhibition is 34.5% (active).

Which inhibition does the source give for `CCN(CC)S(=O)(=O)c1ccc(N2CCOCC2)c(NC(=O)C2CSC3(C)CCC(=O)N23)c1` (configuration not stated) here?
Its inhibition is -11.2%.

With `CC1CCCN(CCOCCOc2ccccc2-c2ccccc2)C1` (configuration not stated) as the compound, how does the inhibition read?
Its inhibition is 5.61%.

With `COc1ccc(OC)c(-c2c(=O)n(OCc3ccccc3Br)c3ccccc3[n+]2[O-])c1` as the compound, how does the inhibition read?
The inhibition was -8.89%.

Which inhibition does the source give for `COC(=O)[C@]1(S(=O)(=O)c2ccccc2)C[C@@H]2ON=C(c3ccc(OC)cc3)[C@@H]2C1` here?
The inhibition was -7.9%.

Which inhibition does the source give for `COc1ccccc1NC(=S)N1CCN(C(c2ccccc2)c2ccccc2)CC1` here?
The inhibition was 53.1% (active).

How did the inhibition turn out when `O=C(O)C(c1cccs1)C1(O)CCCCC1` (configuration not stated) was run?
Its inhibition is -1.29%.

`COc1cc(OC)c(C2=NOC(C(=O)Nc3c(C)n(C)n(-c4ccccc4)c3=O)C2)cc1Cl` (configuration not stated) was tested. Which inhibition did it give?
Its inhibition is -4.11%.

Which inhibition does the source give for `C=C(C)c1cccc(C(C)(C)NC(=O)N2CCN(c3ncccn3)CC2)c1` here?
The inhibition was -3.97%.

With `CC1(Cc2cccc(C#N)c2)C(=O)Nc2ccc(-c3cccc(C(F)(F)F)c3)cc21` (configuration not stated) as the compound, how does the inhibition read?
Its inhibition is -21.5%.

How did the inhibition turn out when `Cc1ccc(CN2CCN(Cc3ccc4ncccc4c3)CC2CCO)cc1` (configuration not stated) was run?
The inhibition was 5.31%.

For `CCN(CC)CCNC(=O)c1ccc(NC(=O)c2cc(-c3ccncc3)nc3ccccc23)cc1`, which inhibition is on record?
The inhibition was 45.5% (active).

For `CCCCn1nnnc1C(c1cccc(OC)c1OC)N1CCN(C/C=C/c2ccccc2)CC1` (configuration not stated), which inhibition is on record?
The inhibition was 34.7%.

How did the inhibition turn out when `CCCCOc1ccc(CON(C(C)=O)C(C)=O)cc1Cl` was run?
Its inhibition is 6.46%.

`N/C(=N\OC(=O)Nc1ccccc1)c1ccno1` was tested. Which inhibition did it give?
Its inhibition is -25%.

With `CCOc1ccc(NC(=O)COc2ccc(S(=O)(=O)N3CCCC3)cc2)cc1` as the compound, how does the inhibition read?
Its inhibition is 16%.

For `c1ccc(CNCc2ccc(CNCc3ccccc3)cc2)cc1`, which inhibition is on record?
Its inhibition is 2.12%.

How did the inhibition turn out when `CN(Cc1ccc(F)cc1Cl)S(=O)(=O)c1cccs1` was run?
The inhibition was -6.7%.

How did the inhibition turn out when `CCOC(=O)N1CCN(Cc2nnc(-c3ccccc3Cl)o2)CC1` was run?
Its inhibition is -15.1%.

For `CC(C)N1CCC(N2CCN(Cc3cccnc3)CC2CCO)CC1` (configuration not stated), which inhibition is on record?
The inhibition was -8.8%.

For `OC(C#CCN1CCOCC1)(c1ccccc1)C1CCCCC1` (configuration not stated), which inhibition is on record?
Its inhibition is 50.9% (active).

`O=C(Nc1cccc(Cl)c1N1CCOCC1)c1ccc2c(c1)OCCO2` was tested. Which inhibition did it give?
The inhibition was -6.53%.

For `CN(CCOc1ccccc1)Cc1nc2cc(Cl)ccc2c(=O)[nH]1`, which inhibition is on record?
Its inhibition is -3.58%.

Which inhibition does the source give for `CCN1CCN(c2ccc([N+](=O)[O-])cc2C(=O)c2ccc(Cl)cc2)CC1` here?
The inhibition was 96.3% (active).

For `CCNC(=O)COC(=O)/C=C/c1c(C)nn(Cc2cccc(OC)c2)c1Cl`, which inhibition is on record?
Its inhibition is -14.4%.

For `CC(C)c1nc2oc3c(N4CCN(C)CC4)ncnc3c2c2c1CCC2`, which inhibition is on record?
Its inhibition is -4.82%.

Which inhibition does the source give for `COCc1cc(=O)[nH]c(-c2ccc(C(F)(F)F)cc2)n1` here?
The inhibition was -16.9%.

Which inhibition does the source give for `COc1ccc(CN(C)C(=O)Cc2ccsc2)c(OC)c1OC` here?
The inhibition was -4.83%.
